From PubChem
DRD3 antagonist – antagonists of human D3 dopamine receptor. D3R cells, DiscoveRx beta-arrestin luminescence, antagonist mode; active compounds read low. max response, negative = inhibition, %. hit rate 2.5% among 360,000; in the data active means max response below about -50%; inconclusive means no clear call, values can overlap the other calls; further: on the % scale 0 is the no-effect control and ±100 the full control effect
Target sequence (P35462 whole entry, looked up): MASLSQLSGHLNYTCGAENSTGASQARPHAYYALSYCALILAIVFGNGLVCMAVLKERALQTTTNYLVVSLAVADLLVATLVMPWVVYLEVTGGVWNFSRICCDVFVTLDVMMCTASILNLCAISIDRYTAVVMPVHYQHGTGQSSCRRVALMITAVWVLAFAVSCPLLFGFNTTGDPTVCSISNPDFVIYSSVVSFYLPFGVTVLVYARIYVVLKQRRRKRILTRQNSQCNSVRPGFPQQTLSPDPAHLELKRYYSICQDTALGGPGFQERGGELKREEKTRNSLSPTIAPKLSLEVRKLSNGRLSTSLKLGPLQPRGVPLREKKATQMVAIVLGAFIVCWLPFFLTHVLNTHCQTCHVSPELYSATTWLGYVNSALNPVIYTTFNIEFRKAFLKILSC
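Cells expressing the human receptor were seeded at 1500 cells/well, incubated overnight at 37 degrees C in 5% CO2, then exposed to library compounds with dopamine controls for 90 minutes at 37 degrees C before luminescent detection.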
TDP1 cell noCPT – qHTS for Inhibitors of human tyrosyl-DNA phosphodiesterase 1 (TDP1): qHTS in cells in absence of CPT; hit rate 15% among 420,000; Potency, µM (highest dose often 46.2 µM), for the others: at the highest dose activity change, negative = growth inhibition, actives largely listed as inhibitors; DT40 Tdp1-/- hTDP1 cells, no CPT, ATP luminescence, 48 h; AID 686978, 2013; further: potency means the concentration at half of the fitted maximal effect; on the % scale 0 is the no-effect control and ±100 the full control effect; nearly all actives have a fitted effect of over 55% in size
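Cells were dispensed at 400 per well, compounds added by pin tool, plates incubated ≥48 hr at 37 °C, then CellTiter-Glo added for 30 min at room temperature before luminescence reading. Line: DT40 Tdp1-/- complemented with hTDP1; camptothecin omitted.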
ClpP mod – qHTS Assay for Activators of ClpP. ATP-dependent Clp protease proteolytic subunit (Bacillus subtilis (strain 168)), P80244. purified B. subtilis ClpP, FRET peptide cleavage, 20 min. Potency, µM (doses to about 57.5 µM), for inactives: top-dose activity change, negative = active. hit rate 1.9% among 340,000. AID 651965, 2013; active means well fitted falling curve with a large enough effect; inconclusive means small, poorly fitted or top-dose-only effect; inactive means no such curve, though single readings can be large or run the other way; further: potency means the concentration at half of the fitted maximal effect; the source files actives as falling curves though it sought activators and does not explain the sign; nearly all actives have a fitted effect of over 65% in size
Target sequence (P80244 whole entry, looked up): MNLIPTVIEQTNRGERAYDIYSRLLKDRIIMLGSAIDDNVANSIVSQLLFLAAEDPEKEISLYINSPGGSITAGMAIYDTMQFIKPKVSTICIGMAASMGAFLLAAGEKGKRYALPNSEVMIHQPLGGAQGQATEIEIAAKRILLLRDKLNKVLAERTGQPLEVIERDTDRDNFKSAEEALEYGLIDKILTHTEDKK
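Purified B. subtilis ClpP, 10 microg/mL final in Tris/HCl pH8 with KCl, BSA, glycerol and Tween-20, cleaved an Abz/nitrotyrosine-quenched decapeptide. Fluorescence (ex 320, em 430) was read at 0 and 20 min at room temperature. Delta was normalized to 5.8 microM ADEP and DMSO/no-enzyme controls.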
D3 ag – activates the human D3 dopamine receptor; D3R DiscoveRx beta-arrestin cells, luminescence, 90 min; max activation, %; hit rate 0.58% among 410,000; in the data active means max activation above about 30%; further: 0% is about no effect
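Cells at 1500/well, incubated overnight, then treated with pinned compounds (dopamine as control) for 90 min at 37 degrees C. DiscoveRx reagent added for 30 - 60 minutes at room temperature; luminescence read.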
TDP1 cell CPT – DT40-hTDP1 cell growth loss with CPT; chicken DT40 Tdp1-/-;hTDP1 cells + 20 nM CPT, ATP luminescence, 48 h; Potency, µM (highest dose often 46.2 µM), inactives show at the highest dose activity change, negative = growth inhibition, most hits filed as inhibitors; hit rate 12% among 420,000; AID 686979; further: potency means the concentration at half of the fitted maximal effect; on the % scale 0 is the no-effect control and ±100 the full control effect; nearly all actives have a fitted effect of over 55% in size
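Cell growth measured by CellTiter-Glo luminescence after a minimum 48 h, 37 C compound exposure with 20 nM CPT in Tdp1-knockout DT40 cells stably expressing hTDP1, seeded 400/well; qHTS titration format.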
IL-1B inflam inh – blocks inflammasome-driven IL-1 beta release; THP-1 LPS/ATP IL-1B secretion, AlphaLISA, 16 h; active compounds read low; activity change, % at 57.5 µM; hit rate 4.7% among 360,000; AID 743279; in the data active means activity change below about -50%; inconclusive means mostly about -30% to -49%; further: on the % scale 0 is the no-effect control and ±100 the full control effect
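THP-1 cells pretreated 1 hr with compounds (up to 57.5 uM final), then stimulated with LPS (250 ng/mL final) plus ATP (1.25 mM final); secreted IL-1B measured by AlphaLISA after 16 hr, decreased signal indicating inhibition.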
* marks the source's active call; other numbers are inactive results; ? = inconclusive; . = no result shown; [ ] = another dose, or the depositor's remark. A selection: hits, their analogues and other compounds. The true share with any hit is near 21%. Unless noted, the call rests on the fitted dose curve; in most records, active means well fitted inhibition curve with a large enough effect; inconclusive means small, poorly fitted or top-dose-only effect; inactive means flat fitted curve, though single readings scatter.

SMILES	DRD3 antagonist	TDP1 cell noCPT	ClpP mod	D3 ag	TDP1 cell CPT	IL-1B inflam inh
CCc1ccc(-c2csc(NC(=O)C3CC(=O)N(c4ccc5c(c4)OCCO5)C3)n2)cc1 (stereo unspecified)	4	16µM*	1%	-1	16µM*	1
Cc1noc(C)c1NC(=O)N(C)C[C@H]1Oc2ccc(NC(=O)C3CC3)cc2C(=O)N([C@H](C)CO)C[C@@H]1C	0	?	0%	25	?	10
Cc1onc(-c2ccccc2Cl)c1C(=O)Nc1ccc(N2CCOCC2)cc1	9	?	-1%	-10	?	-6
CCc1c(-c2ccc(OC)cc2)ncn1Cc1cccc(-c2ccccc2)c1	-1	4.6µM*	?	6	7.3µM*	-1
COC(=O)c1n[nH]n(-c2cc(Cl)cc(Cl)c2)c1=O	1	5%	0%	-2	25%	15
CSc1cccc(NC(=O)c2[nH]c(C)c(C(C)=O)c2C)c1	0	?	.	-11	?	?
Cc1ccccc1OCC(=O)Nc1ccccc1-c1ccccc1	11	6.5µM*	1%	4	-16%	37
CN(CC(=O)NCC1CCCCC1)CC(=O)Nc1ccccc1Br	3	?	-4%	-8	-20%	-2
CC1c2ccccc2CN1NC(=O)c1ccc(Cl)c(S(N)(=O)=O)c1 (stereo unspecified)	.	5%	.	51*	-2%	.
CCCCCCc1cc2cc(C(=O)Nc3cccc(OC)c3)c(=O)oc2cc1O	9	3.7µM*	-4%	28	2.6µM*	-25
CCN(C(=O)Cn1nc(Cc2cccnc2)c2ccccc2c1=O)c1cc(C)ccc1C	.	23µM*	-2%	-18	23µM*	.
Cc1ccc(C(=O)c2ccccc2C(=O)OCC(=O)NCCc2ccccc2)cc1	14	?	1%	-2	?	-75*
CCN(CC)CCCC(C)Nc1nccc2c(Cl)cccc12 (stereo unspecified)	-27	?	0%	-18	21µM*	?
CCOC(=O)c1c(C)[nH]c(C)c1S(=O)(=O)NCC(=O)Nc1ccc(C)c(N(C)C)c1	.	-19%	0%	-16	-23%	.
COc1cc(C(=O)NCCOc2ccc(C)c(C)c2)cc(OC)c1OC	0	-11%	-2%	10	-19%	-5
Cc1c(C(=O)N2CCN(S(=O)(=O)c3ccc(F)cc3)CC2)oc2ccccc12	3	?	-1%	5	?	-10
O=C(c1ccc(S(=O)(=O)N2CCCCC2)cc1)N1CCc2ccccc2C1	-4	?	1%	-12	?	-24
CN1N=C(/C=C/c2ccccc2)CCC1=O	1	-27%	.	9	1%	0
CN(C)S(=O)(=O)c1cccc(NC(=S)Nc2cccc3cnccc23)c1	-59*	13µM*	.	-15	16µM*	39
COc1ccccc1N1CCN(C(=O)c2ccc(COc3cccc4c3OC(C)(C)C4)cc2)CC1	38	16µM*	0%	5	?	?
CCOc1ccc(OCCCC(=O)NNC(=O)c2ccncc2)cc1	-13	4%	1%	6	10%	7
Cc1cc(C)cc(N(CCC#N)C(=O)COC(=O)c2nc3nc(C)cc(C)n3n2)c1	-5	4%	-2%	-2	-2%	10
O=S(=O)(NCCc1nnc2ccc(SCc3ccc(C(F)(F)F)cc3)nn12)c1ccccc1	.	?	-2%	7	15µM*	.
COc1cccc(OCC(O)CN2CCN(CCN3C(=O)c4cccc5cccc(c45)C3=O)CC2)c1 (stereo unspecified)	14	18µM*	.	4	?	-81*
O=C(NCc1ccc(Cl)cc1)C1CCN(S(=O)(=O)c2ccc(N3CCCC3=O)cc2)CC1	29	?	-2%	2	10µM*	-9
SMILES	DRD3 antagonist	TDP1 cell noCPT	ClpP mod	D3 ag	TDP1 cell CPT	IL-1B inflam inh
O=C(O)c1ccc(NC(=S)NC(=O)c2ccc3ccccc3c2)cc1	-23	-3%	26%	-7	-1%	-6
COc1cccc(OCC(=O)N(Cc2nc(-c3ccc(Cl)cc3)no2)C(C)C)c1	17	23µM*	0%	-3	8.2µM*	-6
Cc1c(/C=C/C(=O)c2ccc(O)cc2)cnn1C	0	?	-3%	-21	-16%	9
COc1ccc(CC(=O)Nc2cccc(C(C)=O)c2)cc1S(=O)(=O)N1CCOCC1	3	4%	-4%	1	-2%	10
Cc1ccc(Cc2cnc(N3C(=N)SC(c4ccccc4)C3=O)s2)cc1 (stereo unspecified)	-11	16µM*	-5%	2	16µM*	0
O=C(Nc1c(Cl)cc(Cl)cc1-c1nc2ccccc2s1)c1ccc(Br)o1	6	?	25µM*	-5	?	36
CC(C)c1ncc(S(=O)(=O)c2ccc(C(F)(F)F)cn2)c(N)n1	-5	-17%	-2%	3	-5%	19
CCCCN1C(=O)c2cccc3cc(O)cc(c23)C1=O	8	?	?	3	-8%	36
CNc1ccc(Br)cc(C(=O)/C=C/c2ccc(Cl)cc2Cl)c1=O	?	18µM*	.	-8	4.6µM*	-91*
COc1cccc(C(=O)NCCSCc2c(F)cccc2Cl)c1	21	?	-1%	2	2%	-65*
COc1ccc(C(C)=O)cc1CSc1nc(NCCc2ccccc2)c2ccccc2n1	.	10µM*	0%	7	18µM*	.
COc1cc(C=O)ccc1OCCOc1ccccc1[N+](=O)[O-]	-62*	?	-2%	-2	-16%	40
CC(CCc1ccccc1)N(C)CC(O)c1cccc([N+](=O)[O-])c1 (stereo unspecified)	-26	?	.	-31	-27%	?
CS(=O)(=O)N(CC(=O)NCCSCc1cccc(Cl)c1)c1ccc(F)cc1	8	-17%	0%	3	-17%	-29
O=C(NNC(=O)c1ccccn1)c1cccc([N+](=O)[O-])c1	9	16µM*	.	1	16µM*	108
CC(C)NC(=O)C(=O)NCCC1CCCCN1S(=O)(=O)c1cccs1 (stereo unspecified)	-2	5%	-1%	1	-13%	1
